Results taken from the OligoGym collection.

target: ERCC8; assay: pooled miR-30 sensor sort-seq; sequence = guide strand; details: shRNA
Further: reference of the scale not given here.

Sequence	sensor-assay potency score (higher = more potent)
TAACTTTCCCATTATGAGCAGT	-0.724
TAGCTGTCAGGAATAGACCATA	-0.945
TTGACTGAAATACACAGCAGTC	-0.992
TTTGACTGAAATACACAGCAGT	0.0965
TCACACCATCTGAACCACCTGA	0.0366
TTGACTAAATAAACTATACAGA	-1.03
TCTTTCAACATCTCTGTCTTTA	0.0508
TTTCTTGTCTGTGACCCTGTAG	-0.264
TAAACTATACAGAAGTCTGTTT	-0.703
TAATCAAACATCCTGATGCTCT	-0.532
TATTTCTTGTCTGTGACCCTGT	1.1
ATTATCTGTACCAACAGTGAGG	-0.965

target: ERG; assay: as above; details: shRNA

Sequence	sensor-assay potency score (higher = more potent)
TAAATCTGTGTTTCTAGCATGC	0.0224
TAAGACTTCAGTAACTCCCTCC	0.34
TAACAAGATGTTGACGTCTGGA	0.51
TCTTGTCATAGTAGTAACGGAG	-1.01
TAAGACTTCATGCTTCTACATA	-1.33
TACATTTCTTAAGACCACTTTC	-0.508
TTTCTAGCATGCATTAACCGTG	-0.322
TCATCTTGGAAGTCTGTCCATA	-0.884
TTTTGATTCATGTTCTCCGATA	-0.485
TGCTTCTACATACACTGTCTTT	-1.13
TTATCGTAGTTCATGTTGGGTT	-0.512
TTCTTTGGCACTTTGTCCTTAA	-0.383
TGGAAGTCGAACTTGTAGGCGT	0.335
TTTCTTTGGCACTTTGTCCTTA	0.442
TTGAGACAGCCAATCCTGCTGA	0.276
TTCTTGTCATAGTAGTAACGGA	-1.05
TATTGCTTTAGTTTCATCCCAG	-0.25
TAAAATGGCATTATAAACGGTA	-0.0295
TATTCGTGACATTTTTAGCATC	-1.17
TAGCATGCATTAACCGTGGAGA	-0.638
TTCTAGCATGCATTAACCGTGG	-0.659
TTCTCCTCCATGTAGCTGCCGT	-0.46
TTCTGTAGTAAGACTTCAGTAA	0.212
TTACATTCCATTTTGATGGTGA	0.928

target: ERICH1; assay: as above; details: shRNA

Sequence	sensor-assay potency score (higher = more potent)
TTCATTGCTGCTGTCCTCGGGC	0.0342
TCTCTCAGTATCTTGCAGGAGC	-0.55
TTATGCTTCCTAATTCTTCTTC	0.311
TTAACTTAACAGAATGTCCATT	-0.597
